Compound activity as filed in PubChem.
The list is not random: actives were taken first. Their share in the collection is about 1.8%.
pCIP destab = lowers stability of the mouse p/CIP coactivator protein | Q05BA5 | F442A p/CIP-EGFP cells, EGFP fluorescence, 16 h | decrease of EGFP signal, % at 10 µM | 290,000 tested, 0.01% active;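 active = EGFP signal decrease of at least 30% at 10 µM or well 3 SD below plate mean, unless failing retest; inactive = the rest, including hits failing retest or dose response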
NadD inh = inhibitors of Staphylococcus aureus NadD; purified NadD enzyme, colorimetric absorbance read-out; inhibition, % at 20 µM; 360,000 tested, 0.78% active; AID 602399; in the data active = inhibition above about 26%
PHOSPHO1 inh = PHOSPHO1 (human) inhibition | Q8TCT1 | recombinant PHOSPHO1, absorbance phosphatase assay | inhibition, % at 13.3 µM | 290,000 tested, 1.1% active; in the data active = inhibition above about 60%
UBC9 SUMO inh = blocks human SUMOylation mediated by UBC9 | P63279 | HTRF SUMOylation assay, SAE1/SAE2 + UBC9, in vitro | inhibition, % at 35 µM | 290,000 tested, 0.36% active; in the data active = inhibition above about 50%, passing the limit was not always enough
Target sequence (P63279 whole entry, looked up): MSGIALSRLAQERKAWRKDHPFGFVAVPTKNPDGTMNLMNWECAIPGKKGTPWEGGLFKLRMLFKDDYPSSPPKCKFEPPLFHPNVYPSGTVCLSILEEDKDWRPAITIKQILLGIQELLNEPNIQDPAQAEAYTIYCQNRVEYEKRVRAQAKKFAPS
NadD conf = confirmation of Staphylococcus aureus NadD inhibitors; 2,000 tested, 13% active; purified S. aureus NadD, colorimetric enzyme assay; AID 624309; shares compounds with NadD inh; inhibition, % at 20 µM; in the data active = inhibition mostly above about 42%, no sharp cut-off; inactive = mostly below about 42%
Active calls of the source: *.

For COc1cc2cc(Oc3ccc4ccc(=O)oc4c3)c(=O)oc2cc1OC(=O)/C=C/c1ccccc1 the results were pCIP destab 4, NadD inh 32*, PHOSPHO1 inh 0, UBC9 SUMO inh -2 and NadD conf 10.
CCc1nnc(NS(=O)(=O)c2ccc(N=Cc3c(C)[nH]n(-c4ccc(C)c(C)c4)c3=O)cc2)s1 was read as pCIP destab -6, NadD inh 37*, PHOSPHO1 inh -8, UBC9 SUMO inh 23 and NadD conf 55*.
Nc1ccccc1C(=O)/C=C/c1ccc2c(c1)OCO2 was read as pCIP destab -21, NadD inh -4, PHOSPHO1 inh -1 and UBC9 SUMO inh 15.
CN(C)c1ccc(-c2cccc(C3CC=CC4C3C(=O)N(Cc3ccccc3)C4c3ccc4ccccc4c3)c2)cc1 (centres undefined) was read as pCIP destab -12, NadD inh 32*, PHOSPHO1 inh 35, UBC9 SUMO inh -10 and NadD conf 13.
For COC(=O)c1ccc(Cn2nnc3c(=O)[nH]c(C4CCCN(S(=O)(=O)c5ccc(C)cc5)C4)nc32)cc1 (centres undefined) the results were pCIP destab -3, NadD inh 29*, PHOSPHO1 inh 18, UBC9 SUMO inh 22 and NadD conf 2.
Nc1c(Cl)cc(-c2csc(N3CCCC3c3nc4cc(Cl)c(N5CCCCC5)cc4n3CCCO)n2)cc1Cl (centres undefined) was read as NadD inh 32* and NadD conf 15.
For O=C(NC(=S)Nc1ccccc1N1CCCC1)c1ccc(-c2cccc([N+](=O)[O-])c2)o1 the results were pCIP destab -11, NadD inh 32*, PHOSPHO1 inh 24, UBC9 SUMO inh 20 and NadD conf 3.
For Cc1ccc(C)c(C(O)c2ncc(-c3cccc(F)c3)[nH]2)c1 (centres undefined) the results were NadD inh 1.
`O=C(O)C1C=CCC(C(=O)O)C1` (centres undefined) gave NadD inh -5.
Screening Cc1ccc(-c2cc(C(=O)Nc3ccc(S(=O)(=O)Nc4cc(C)on4)cc3)c3ccccc3n2)c(C)c1 returned pCIP destab 4, NadD inh 43*, PHOSPHO1 inh 6, UBC9 SUMO inh 28 and NadD conf 65*.
Screening Cc1ccc([N+](=O)[O-])cc1S(=O)(=O)Nc1cccc(-c2ccc(N3CCCC3)nn2)c1 returned NadD inh 44* and NadD conf 55*.
For O=C(C[C@H]1C[C@H](C(=O)N2CCOCC2)[C@@]2(CCC3CCCC3)c3[nH]c4cc(-c5ccco5)ccc4c3CCN2C1=O)NCCN1CCOCC1 the results were NadD inh 6.
`CCOC(=O)C1=C(C)N=c2s/c(=C\c3ccc(OC(C)=O)cc3)c(=O)n2C1/C=C/c1ccccc1` (centres undefined) gave pCIP destab -14, NadD inh 30, PHOSPHO1 inh -8 and UBC9 SUMO inh -12.
For NS(=O)(=O)c1ccc(CCNC(=O)c2ccccc2Cc2ccccc2)cc1 the results were pCIP destab -14, NadD inh -3, PHOSPHO1 inh -1 and UBC9 SUMO inh 3.
For CCOc1ccc(C(=O)Nc2cc(NC(=O)c3ccc(OCC)c(Cl)c3)cc(C(=O)O)c2)cc1Cl the results were pCIP destab 1, NadD inh 30*, PHOSPHO1 inh 35, UBC9 SUMO inh 36 and NadD conf 13.
Screening Cc1coc2c1c(C)cc1oc(=O)c(CC(=O)N[C@@H](C)C(=O)O)c(C)c12 returned pCIP destab -8, NadD inh -6, PHOSPHO1 inh 5 and UBC9 SUMO inh 14.
Screening O=c1[nH]c(C2CCN(S(=O)(=O)c3ccccc3)CC2)nc2c1nnn2Cc1ccc2c(c1)OCCO2 returned pCIP destab -9, NadD inh 26 and PHOSPHO1 inh 13.
`N#CCC(=O)N/N=C/c1cc(Br)ccc1OCc1cccc2ccccc12` gave pCIP destab 10, NadD inh 26*, PHOSPHO1 inh 24, UBC9 SUMO inh -22 and NadD conf 29.
`CCOC(=O)C1=C(C)N=c2s/c(=C\c3ccc(OC(C)=O)c(OCC)c3)c(=O)n2C1/C=C/c1ccccc1` (centres undefined) gave pCIP destab -149, NadD inh 54*, PHOSPHO1 inh 55, UBC9 SUMO inh 8 and NadD conf 4.
For CCC1=NN2C(=N)/C(=C/c3c(C)nn(-c4ccccc4)c3Cl)C(=O)N=C2S1 the results were pCIP destab -1, NadD inh 6, PHOSPHO1 inh -11 and UBC9 SUMO inh 0.
`COc1ccc(-c2[nH]n(-c3ccc([N+](=O)[O-])cc3)c(=O)c2C=NCc2ccncc2)cc1` gave pCIP destab -8, NadD inh 29*, PHOSPHO1 inh 1, UBC9 SUMO inh -11 and NadD conf 4.
COC(=O)c1c(NC(=O)COC(=O)c2ccc(NC(=O)CC#N)cc2)sc2c1CCCCC2 was read as pCIP destab -34, NadD inh 82*, PHOSPHO1 inh 30 and NadD conf 25.
`Cc1ccccc1C(=O)Nc1cccc(C(=O)N/N=C/c2ccccn2)c1` gave pCIP destab -3, NadD inh -4, PHOSPHO1 inh 11 and UBC9 SUMO inh 12.
CCCN(C)C1CN(Cc2cn(Cc3cccc(C(F)(F)F)c3)nn2)S(=O)(=O)C1 (centres undefined) was read as NadD inh -2.
